Compound activity deposited in PubChem BioAssay by The Scripps Research Institute Molecular Screening Center.
MBD2 inh: inhibitors of human MBD2 binding to methylated oligonucleotide; inhibition, % at 4.4 µM; 0.31% of 370,000 active; Q9UBB5; TR-FRET; in the data active means inhibition above about 13%
LEDGF integ inh: blocks HIV-1 LEDGF/p75-dependent DNA integration | TR-FRET IN-LEDGF/p75 DNA integration, Eu/Cy5 | inhibition, % at 3.7 µM | 0.64% of 370,000 active;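 active means inhibition above the screen-wide mean plus 3 SD, cut at about 13% in these data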;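 further: signal is the Cy5 over europium emission ratio at 671 and 618 nm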
PRMT1 inh: inhibitors of human PRMT1 | Q99873 | 1.3% of 370,000 active | AID 652257 | recombinant PRMT1, activity-based probe fluorescence polarization | inhibition, % at 2.79 µM;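 active means inhibition above about 21% made by adding two undisclosed values, limit read from the data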
rCAG RNA binder: r(CAG) repeat RNA binding | TO-PRO-1 dye displacement fluorescence | inhibition, % at 3 µM | 1.3% of 370,000 active | AID 651821;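 active means inhibition above the plate cutoff, the mean of all test compounds on that plate plus 3 SD, cut at about 35% in these data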;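 further: higher means more dye released from RNA so lower well fluorescence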
UHRF1 MBD2 ctr: blocks human UHRF1 binding to methylated DNA; UHRF1 binding to methylated oligo, TR-FRET; 0.75% of 370,000 active; AID 687016; Q96T88; inhibition, % at 4.4 µM; in the data active means inhibition above about 21%;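 further: UHRF1 SRA domain binding a hemimethylated CpG hairpin DNA probe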
Target sequence (Q96T88 whole entry, looked up, the tested form may be a part): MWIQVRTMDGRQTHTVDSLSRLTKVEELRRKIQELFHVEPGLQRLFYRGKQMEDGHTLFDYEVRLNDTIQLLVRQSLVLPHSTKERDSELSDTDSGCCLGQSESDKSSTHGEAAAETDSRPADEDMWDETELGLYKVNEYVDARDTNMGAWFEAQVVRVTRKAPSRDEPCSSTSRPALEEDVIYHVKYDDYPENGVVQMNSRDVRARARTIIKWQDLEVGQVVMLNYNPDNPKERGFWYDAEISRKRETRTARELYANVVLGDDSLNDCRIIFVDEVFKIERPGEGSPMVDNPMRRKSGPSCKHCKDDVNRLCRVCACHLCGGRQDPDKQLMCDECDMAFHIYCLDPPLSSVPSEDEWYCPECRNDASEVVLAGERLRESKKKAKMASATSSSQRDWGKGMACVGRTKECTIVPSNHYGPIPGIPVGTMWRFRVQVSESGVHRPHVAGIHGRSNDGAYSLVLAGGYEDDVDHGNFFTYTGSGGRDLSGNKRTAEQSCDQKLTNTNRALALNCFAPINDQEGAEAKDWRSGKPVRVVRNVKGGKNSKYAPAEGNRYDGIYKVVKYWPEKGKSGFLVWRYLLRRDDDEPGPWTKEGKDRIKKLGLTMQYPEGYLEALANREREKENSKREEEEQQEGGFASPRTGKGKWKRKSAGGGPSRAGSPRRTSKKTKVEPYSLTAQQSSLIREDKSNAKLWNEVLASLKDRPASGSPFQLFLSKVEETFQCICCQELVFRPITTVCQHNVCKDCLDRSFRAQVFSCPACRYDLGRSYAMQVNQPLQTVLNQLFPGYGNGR
ABHD5 PLIN5 PPI: inhibitors of human ABHD5-perilipin-5 interaction | Split G. princeps luciferase complementation, luminescence, 4 h | AID 602281 | 0.78% of 360,000 active | inhibition, % at 4 µM | Q00G26+Q8WTS1;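 active means inhibition above the mean inhibition across every tested compound plus 3 SD, cut at about 22% in these data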
ABHD5-PLIN5 conf: confirmation of human ABHD5-PLIN5 interaction inhibitors. shares compounds with ABHD5 PLIN5 PPI. biochemical ABHD5-PLIN5 interaction, luminescence. inhibition, % at 4 µM. 67% of 2,200 active. AID 651612; in the data active means inhibition above about 23%
HNF4 split-luc: active in HNF4 split-luciferase counter-screen for ABHD5-PLIN5 inhibitors; shares compounds with ABHD5 PLIN5 PPI; HNF4 dimerization, luminescence, biochemical; inhibition, % at 4 µM; 77% of 2,200 active;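 active means mean inhibition across replicate wells exceeding the computed hit threshold, cut at about 13% in these data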;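 further: light from luciferase halves that rejoin when HNF4 fusion proteins dimerize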
Each line names hits and unclear results; the compound was inactive in the other large screens (follow-up assays come after a bar, where shown). The list is not random: actives were taken first. Their share in the collection is about 4.1%.

O=C(OC12CCCN(C1)/C(=C/c1ccc(Cl)cc1)C2)c1cccc(F)c1 (configuration not stated)	none (no result: ABHD5 PLIN5 PPI)
CC(=O)OC12CCCN(C1)/C(=C/c1cccc(Cl)c1)C2 (configuration not stated)	none (no result: ABHD5 PLIN5 PPI)
COc1ccc(N(CC(=O)Nc2cccc(F)c2)S(=O)(=O)c2c(C)[nH]c(=O)[nH]c2=O)cc1	none
Clc1c(-c2ccccc2)nc2ccccn12	none
COc1cc(NS(=O)(=O)c2ccc(NC(=S)Nc3ccccc3)cc2)nc(OC)n1	none
COC(=O)C1=C(C)N(Cc2cccc(C(F)(F)F)c2)C(=NCc2ccccc2C(F)(F)F)NC1c1ccc(Cl)cc1 (configuration not stated)	none (no result: ABHD5 PLIN5 PPI)
Cc1ccc(S(=O)(=O)c2nc(S(C)(=O)=O)sc2N2CCCCCC2)cc1	none
Cc1nnc(NC(=O)c2nc(S(=O)(=O)Cc3ccccc3)ncc2Cl)s1	ABHD5 PLIN5 PPI 34 | ABHD5-PLIN5 conf 71 | HNF4 split-luc 51
O=[N+]([O-])c1ccc(S(=O)(=O)c2ccccc2)nc1	PRMT1 inh 29, ABHD5 PLIN5 PPI 54 | ABHD5-PLIN5 conf 57 | HNF4 split-luc 109
CC(=O)Oc1ccc(C23c4ccccc4C2(OC(C)=O)c2cc(OC(C)=O)ccc23)cc1 (configuration not stated)	ABHD5 PLIN5 PPI 98.8 | ABHD5-PLIN5 conf 101.6 | HNF4 split-luc 53.2
C=CCOc1cccc(/C=C\c2nc(O)c([N+](=O)[O-])c(=O)[nH]2)c1	ABHD5 PLIN5 PPI 46 | ABHD5-PLIN5 conf 79 | HNF4 split-luc 69
O=c1[nH]c(/C=C\c2cccc(Cl)c2)nc(O)c1[N+](=O)[O-]	ABHD5 PLIN5 PPI 51 | ABHD5-PLIN5 conf 88 | HNF4 split-luc 75
CCCCNC(=O)NCCCN1CCN(c2ccc(F)cc2)CC1	none (no result: ABHD5 PLIN5 PPI)
CCC[C@@H](/C=C/C(=O)OC(C)(C)C)Sc1ccc(N)cc1	none (no result: ABHD5 PLIN5 PPI)
CC1=CC(C)(C)Nc2ccc(OC(=O)CN3C(=O)c4cccc5cccc(c45)C3=O)cc21	ABHD5 PLIN5 PPI 31.5 | ABHD5-PLIN5 conf 70.9 | HNF4 split-luc inactive
C[C@@H]1CNC(=O)c2c(C(=O)N3CCN(c4ccccc4)CC3)ncn21	none (no result: ABHD5 PLIN5 PPI)
COc1ccc(CCC(=O)NCc2ccc3c(c2)OCO3)cc1	none
COc1cccc(C(=O)NN2CC(O)=C(c3nc4ccccc4s3)C2=N)c1	none
CN(C)CCCn1c(SCC(=O)Nc2nc(-c3cccc(Br)c3)cs2)nc2ccccc2c1=O	none
COc1cc(/C=C/C(=O)c2cccc([N+](=O)[O-])c2)cc(OC)c1OC	ABHD5 PLIN5 PPI 29.6 | ABHD5-PLIN5 conf 95.1 | HNF4 split-luc 92.3
Cc1cc(C)c2cc(C#N)c(SCC(=O)NCc3ccco3)nc2c1	ABHD5 PLIN5 PPI 35 | ABHD5-PLIN5 conf 66 | HNF4 split-luc 73
CC(=O)c1ccc(NC(=O)c2ccc3nc(-c4ccco4)c(-c4ccco4)nc3c2)cc1	none (no result: MBD2 inh, LEDGF integ inh, PRMT1 inh, rCAG RNA binder, UHRF1 MBD2 ctr)
CCN1CCN(c2cc(N3CCc4ccccc4C3)c(F)cc2[N+](=O)[O-])CC1	ABHD5 PLIN5 PPI 26 | ABHD5-PLIN5 conf inactive | HNF4 split-luc inactive
CCCSc1cc(NCCOC(C)=O)c([N+](=O)[O-])c2nonc12	none
CC(O)CNc1cc(N)c([N+](=O)[O-])cc1[N+](=O)[O-] (configuration not stated)	ABHD5 PLIN5 PPI 23.6 | ABHD5-PLIN5 conf inactive | HNF4 split-luc inactive
O=C(Cc1c[nH]c2ccccc12)Nc1ccc(Nc2cccnc2)c(-c2ccc(OC(F)(F)F)cc2)c1	none (no result: ABHD5 PLIN5 PPI)
COc1ccc(OC)c2c1C(=O)C(Cl)=C(Cl)C2=O	PRMT1 inh 90.9, ABHD5 PLIN5 PPI 92.8 | ABHD5-PLIN5 conf 103.5 | HNF4 split-luc 110.8
COc1cc(NS(=O)(=O)c2ccc(NC(=S)NC(=O)c3ccc(F)cc3)cc2)nc(OC)n1	none
COc1cc(SC)ccc1C(=O)Nc1ccccn1	none
C=CCNc1ccc2c(c1)OC[C@H](Cc1ccccc1)NS2(=O)=O	none (no result: ABHD5 PLIN5 PPI)
Cc1ccc(NC(=O)c2cnccn2)c(Br)c1	ABHD5 PLIN5 PPI 100.4 | ABHD5-PLIN5 conf inactive | HNF4 split-luc inactive
COC(=O)c1ccc(Cn2cc(/C=C\[N+](=O)[O-])c3ccccc32)o1	ABHD5 PLIN5 PPI 42.6 | ABHD5-PLIN5 conf 88.0 | HNF4 split-luc 46.2
CN(C)c1ccc(/C=C/C(=O)c2cccnc2)cc1	none
CCOC(=O)N1CCc2c(sc(NC(=O)CN3CCOCC3)c2C(=O)Nc2ccccc2)C1	ABHD5 PLIN5 PPI 23.3 | ABHD5-PLIN5 conf inactive | HNF4 split-luc inactive
CC(=O)Nc1ccc(Nc2nc(-c3cc4ccccc4oc3=O)cs2)cc1	none
C=C1C(=O)O[C@@H]2[C@H]1[C@@H](OC(=O)/C(C)=C/C)C/C(C)=C\C(=O)/C=C(\C)[C@@H]2O	ABHD5 PLIN5 PPI 42 | ABHD5-PLIN5 conf 62 | HNF4 split-luc 72
O=[N+]([O-])/C=C/c1cn(Cc2ccc(Cl)cc2)c2ccccc12	ABHD5 PLIN5 PPI 44.9 | ABHD5-PLIN5 conf 98.4 | HNF4 split-luc 82.8
CCCC(=O)NC(c1ccc(Cl)cc1)c1ccc2cccnc2c1O (configuration not stated)	none
Cc1ccc(S(=O)(=O)c2ccc([N+](=O)[O-])cn2)cc1	PRMT1 inh 34, ABHD5 PLIN5 PPI 49 | ABHD5-PLIN5 conf 75 | HNF4 split-luc 112
CCCc1nnc(NC(=O)c2nc(S(=O)(=O)Cc3cccc(C)c3)ncc2Cl)s1	rCAG RNA binder 35, ABHD5 PLIN5 PPI 28 | ABHD5-PLIN5 conf 74 | HNF4 split-luc 42
CC1(C(=O)Nc2cccc3cccnc23)CCN1Cc1ccc(-c2ccccc2)o1 (configuration not stated)	ABHD5 PLIN5 PPI 61.0 | ABHD5-PLIN5 conf 47.0 | HNF4 split-luc 72.8
CCOC(=O)c1c(-c2ccc(C)o2)csc1NC(=O)COC(=O)c1ccc(NC(N)=O)cc1	ABHD5 PLIN5 PPI 38 | ABHD5-PLIN5 conf inactive | HNF4 split-luc 44
COc1cc(/C=C/[N+](=O)[O-])ccc1OC(=O)c1cc2ccccc2oc1=O	ABHD5 PLIN5 PPI 28.0 | ABHD5-PLIN5 conf 77.5 | HNF4 split-luc 96.9
CCOC(=O)c1nc2cc3n(c(CC(C)C)c-2c1C)CC(C)=C3C	none
